Where a name gives a salt, the structure may show the parent alone.
The compounds below were run on CLZ3 (HCA2 human fibroblast dual HR-NHEJ reporter) (assay: HR repair efficiency (tdTomato+ cells) relative to control (log10 fold); higher = more homologous recombination). Conditions: 5 µM; doxycycline 0.5 ug/mL.
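Further: compound given one day before doxycycline, which switches on I-SceI endonuclease expression to create double-strand breaks within the integrated reporter.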

Row | Compound | HR repair efficiency (log10)
1 | O=C(/C=C/c1ccc(O)cc1)OC[C@H]1O[C@@H](Oc2c(-c3ccc(O)cc3)oc3cc(O)cc(O)c3c2=O)[C@H](O)[C@@H](O)[C@@H]1O [Tiliroside] | -0.0226
2 | C/C=C/c1cc(OC)c2c(c1)C(C)C(c1ccc(O)c(OC)c1)O2 (centres undefined) [Dehydrodiisoeugenol] | -0.0825
3 | C[C@@H]1CC[C@]2(C(=O)O[C@@H]3O[C@H](CO)[C@@H](O)[C@H](O)[C@H]3O)CC[C@]3(C)C(=CC[C@@H]4[C@@]5(C)CC[C@H](O)[C@@](C)(CO)[C@@H]5CC[C@]43C)[C@@H]2[C@]1(C)O [Pedunculoside] | 0.237
4 | C[C@@H]1O[C@@H](OC[C@H]2O[C@@H](OCCc3ccc(O)c(O)c3)[C@H](O)[C@@H](O[C@@H]3O[C@@H](C)[C@H](O)[C@@H](O)[C@H]3O)[C@@H]2OC(=O)/C=C/c2ccc(O)c(O)c2)[C@H](O)[C@H](O)[C@H]1O [Poliumoside] | 0.0718
5 | O=C1C[C@@H](c2ccc(O)cc2)Oc2cc(O)ccc21 [Liquiritigenin] | 0.142
6 | O=Cc1ccc(O)c(O)c1 [Protocatechuic aldehyde] | -0.256
7 | C[C@H]1CC[C@@]2(OC1)O[C@H]1C[C@H]3[C@@H]4CC[C@@H]5C[C@@H](O)CC[C@]5(C)[C@H]4CC[C@]3(C)[C@H]1[C@@H]2C [Sarsasapogenin] | 0.0364
8 | CC(=O)OCC1=C[C@@H]2OC(=O)C3=CO[C@@H](O[C@@H]4O[C@H](CO)[C@@H](O)[C@H](O)[C@H]4O)[C@H]1[C@@H]32 [Asperuloside] | 0.1
9 | COc1cc(-c2coc3cc4c(c(OC)c3c2=O)OCO4)cc(OC)c1OC [Irisflorentin] | 0.0727
10 | O=C(O)c1cc(O)c2c(c1)C(=O)c1cccc(O)c1C2=O [Rhein] | -0.07
11 | COc1ccc(-c2oc3c(CC=C(C)C)c(O[C@@H]4O[C@H](CO)[C@@H](O)[C@H](O)[C@H]4O)cc(O)c3c(=O)c2O[C@@H]2O[C@@H](C)[C@H](O)[C@@H](O)[C@H]2O)cc1 [Icarrin] | 0.0409
12 | CCCCCCCCC[C@H](O)CC(=O)CCc1ccc(O)c(OC)c1 [10-Gingerol] | 0.0717
13 | O=C1C[C@@H](c2ccc(O)c(O)c2)Oc2cc(O)cc(O)c21 [Eriodictyol] | 0.0227
14 | COC(=O)C1=CO[C@@H](O[C@@H]2O[C@H](CO)[C@@H](O)[C@H](O)[C@H]2O)[C@H]2[C@@H]1C(=O)C[C@@H]2C [Verbenalin] | 0.178
15 | CC(C)=CCc1c(-c2ccc(O)cc2O)oc2c([C@H]3C=C(C)C[C@@H](c4ccc(O)cc4O)[C@@H]3C(=O)c3ccc(O)cc3O)c(O)cc(O)c2c1=O [Kuwanon G] | 0.129
16 | C=CCc1ccc(O)c(-c2ccc(O)c(CC=C)c2)c1 [Honokiol] | 0.163
17 | C=C1CC[C@H]2C(=C)CC[C@H]3C(=C)C(=O)O[C@@H]3[C@@H]12 [Dehydrocostus Lactone] | 0.03
18 | C[C@H]1O[C@@H](O[C@H]2CC[C@@]3(C)[C@@H](CC[C@]4(C)[C@@H]3C=CC3=C5CC(C)(C)CC[C@]5(CO)[C@H](O)C[C@]34C)[C@]2(C)CO)[C@H](O)[C@@H](O[C@@H]2O[C@H](CO)[C@@H](O)[C@H](O)[C@H]2O)[C@H]1O [Saikosaponin B2] | 0.123
19 | C[C@@H]1CC[C@@]2(OC1)O[C@H]1C[C@H]3[C@@H]4CC=C5C[C@@H](O)C[C@@H](O)[C@]5(C)[C@H]4CC[C@]3(C)[C@H]1[C@@H]2C [Ruscogenin] | 0.181
20 | O=C(/C=C/c1ccc(O)c(O)c1)O[C@@H]1CC(O)(C(=O)O)C[C@@H](OC(=O)/C=C/c2ccc(O)c(O)c2)C1O (some centres undefined) [Isochlorogenic acid A] | 0.0109

Row | Compound | HR repair efficiency (log10)
21 | COc1cc(CNC(=O)CCCCCCC(C)C)ccc1O [Dihydrocapsaicin] | -0.256
22 | O=C(/C=C/c1ccc(O[C@@H]2O[C@H](CO)[C@@H](O)[C@H](O)[C@H]2O)cc1)c1ccc(O)cc1O [Isoliquiritin] | -0.0597
23 | COc1cc([C@H]2OC[C@H]3[C@@H]2CO[C@@H]3c2ccc(O[C@@H]3O[C@H](CO)[C@@H](O)[C@H](O)[C@H]3O)c(OC)c2)ccc1O[C@@H]1O[C@H](CO)[C@@H](O)[C@H](O)[C@H]1O [PinoresinolDiglucoside] | -0.138
24 | c1ccc2c(c1)OC1c3ccccc3OCC21 (centres undefined) [Pterocarpan] | -0.0555
25 | Cc1nc(C)c(C)nc1C [Ligustrazine hydrochloride] | 0.079
26 | C[C@]12C[C@@H](O)[C@@H]3C[C@@]1(O[C@@H]1O[C@H](CO)[C@@H](O)[C@H](O)[C@H]1O)[C@@]3(COC(=O)c1ccccc1)C(=O)O2 [Albiflorin] | 0.153
27 | COc1cc(OC)c(CCC(=O)c2ccc(O)cc2)c(OC)c1 | 0.0988
28 | C=CC1=C(C)/C(=C/c2[nH]c(Cc3[nH]c(/C=C4\NC(=O)C(C)=C4C=C)c(C)c3CCC(=O)O)c(CCC(=O)O)c2C)NC1=O [Bilirubin] | -0.0828
29 | C[C@@H](CC[C@@]1(O)O[C@H]2C[C@H]3[C@@H]4CC[C@@H]5C[C@@H](O[C@@H]6O[C@H](CO)[C@H](O)[C@H](O)[C@H]6O[C@@H]6O[C@H](CO)[C@@H](O)[C@H](O)[C@H]6O)CC[C@]5(C)[C@H]4CC[C@]3(C)[C@H]2[C@@H]1C)CO[C@@H]1O[C@H](CO)[C@@H](O)[C@H](O)[C@H]1O [Timosaponin b- II] | -0.131
30 | COc1ccc2c(c1O)-c1c(O)c(OC)cc3c1[C@H](C2)[N+](C)(C)CC3 [Magnoflorine hydrochloride] | -0.0478
31 | COc1ccc2c(c1O)-c1c(O)c(OC)cc3c1[C@H](C2)[N+](C)(C)CC3 [Magnoflorine iodide] | -0.0243
32 | COc1cc([C@H]2OC[C@H]3[C@@H]2CO[C@H]3c2ccc(OC)c(OC)c2)ccc1O [Phillygenin] | 0.116
33 | COc1ccc(-c2cc(=O)c3c(O)c(OC)c(O)cc3o2)cc1 [Pectolinarigenin] | -0.0222
34 | COC(=O)C1=CO[C@@H](O[C@@H]2O[C@H](CO)[C@@H](O)[C@H](O)[C@H]2O)[C@@H]2C(CO)=CC[C@H]12 [Geniposide] | 0.172
35 | C/C=C(/C)C(=O)O[C@H]1[C@@H](OC(=O)CC(C)C)c2c(ccc3ccc(=O)oc23)OC1(C)C [Praeruptorin E] | -0.0529
36 | COc1cc(O)c2c(=O)c3c(O[C@@H]4O[C@H](CO)[C@@H](O)[C@H](O)[C@H]4O)ccc(O)c3oc2c1 [Swertianolin] | 0.201
37 | Cc1cc(=O)c2c(O)c3c(cc2o1)OC(C)(C)[C@@H](O[C@@H]1O[C@H](CO)[C@@H](O)[C@H](O)[C@H]1O)C3 [Sec-O-Glucosylhamaudol] | -0.0801
38 | CC1(C)CCC2(CO)C(=C3C=CC4C5(C)CCC(OC6OC(COC7OC(CO)C(O)C(O)C7O)C(OC7OC(CO)C(O)C(O)C7O)C(O)C6O)C(C)(CO)C5CCC4(C)C3(C)CC2O)C1 (centres undefined) [Clinopodiside A] | 0.0428
39 | CC[C@H](CC[C@@H](C)[C@H]1CC[C@H]2[C@@H]3CC=C4C[C@@H](O[C@@H]5O[C@H](CO)[C@@H](O)[C@H](O)[C@H]5O)CC[C@]4(C)[C@H]3CC[C@]12C)C(C)C [Daucosterol] | 0.0626

Reference: the supplement of paper PMC7380943
